# FBW7 act – activators of human E3 ligase FBW7; Q969H0; AlphaScreen FBW7–phospho-cyclin E peptide binding, activator screen; normalized activity (activation), % at 26.1 µM; hit rate 0.13% among 650,000; AID 1259310; in the data active = normalized activity above about 1.9%;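 note: purified mutant Fbw7 with reduced substrate affinity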
# TEAD-YAP block – TEAD-YAP interaction inhibition; HEK-TIYL cells, TEAD-Gal4/YAP UAS-luciferase luminescence; inhibition, % at 9.12 µM; hit rate 1.4% among 640,000; in the data active = inhibition above about 32%;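 note: 0% = median of test compound wells and 100% = reference inhibitor wells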
# MITF primary – human MITF inhibition, primary screen | AlphaScreen MITF homodimerization, bead proximity signal | O75030 | inhibition, % at 2.6 µM | hit rate 0.91% among 650,000; in the data active = inhibition above about 50%;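 note: 0% = vehicle wells with protein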
# Target sequence (O75030 whole entry, looked up): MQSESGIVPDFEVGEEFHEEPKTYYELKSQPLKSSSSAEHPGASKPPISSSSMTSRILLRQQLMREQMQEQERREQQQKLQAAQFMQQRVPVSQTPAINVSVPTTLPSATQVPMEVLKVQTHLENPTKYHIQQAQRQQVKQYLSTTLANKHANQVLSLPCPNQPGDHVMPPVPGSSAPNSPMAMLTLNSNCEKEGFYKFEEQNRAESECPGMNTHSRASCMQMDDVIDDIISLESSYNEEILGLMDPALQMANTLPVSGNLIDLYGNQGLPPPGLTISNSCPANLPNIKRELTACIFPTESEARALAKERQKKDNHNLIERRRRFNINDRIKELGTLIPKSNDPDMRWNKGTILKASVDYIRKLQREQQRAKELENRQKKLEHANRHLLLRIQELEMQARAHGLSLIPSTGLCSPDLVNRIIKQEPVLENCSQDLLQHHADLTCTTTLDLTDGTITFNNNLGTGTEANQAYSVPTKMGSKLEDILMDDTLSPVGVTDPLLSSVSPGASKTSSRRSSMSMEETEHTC
# GPR151 activ – activators of human GPR151. hit rate 1% among 650,000. PathHunter beta-arrestin GPR151 cells, luminescence. Q8TDV0. AID 1508602. activation, % at 11.2 µM; in the data active = activation above about 4.9%;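 note: 0% = median of compound wells and 100% = cells with positive control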
# * marks the source's active call; other numbers are inactive results. The list is not random: actives were taken first. Their share in the collection is about 3.5%.
SMILES,FBW7 act,TEAD-YAP block,MITF primary,GPR151 activ
OCCCNc1ccc2ncc(-c3cccc(O)c3)n2n1,-0.4,72.0*,-10.8,-0.1
COc1ccc(OC)c(CN(C)CCc2ccccn2)c1,0.2,-0.7,40.4,3.3
NNc1ccc2nnc(C(F)(F)C(F)(F)C(F)(F)F)n2n1,1.9*,9.2,4.8,0.1
CC(=O)N1C=Cc2ccccc2C1c1c[nH]c2ccccc12 (configuration not stated),-0.1,-12.3,14.0,1.0
Cc1cccc(-c2n[nH]c(=S)n2-c2ccccc2)c1,0.2,49.5*,1.0,-0.3
CSc1ccc(-c2ccc3c(c2)CC(CNC(=O)c2ccncc2)O3)cc1 (configuration not stated),-0.1,11.4,-4.3,0.5
CC(=O)N1CCc2cc(Br)cc(S(=O)(=O)Nc3ccc(C)cc3)c21,-0.2,-0.6,5.5,1.5
CCC(=O)Nc1nc2nc(COC)cc(=O)n2[nH]1,0.2,-0.8,16.7,0.8
Nn1c(SCC(=O)Nc2ccc(Br)cc2)nnc1-c1ccccc1,0.1,10.6,15.9,0.0
C/C(=N\Nc1ccc(C(F)(F)F)cn1)c1ccc(O)cc1,0.0,-0.5,-7.8,-0.1
COc1ccccc1C(=O)Nc1nc2ccccc2s1,0.0,95.0*,5.8,-11.3
O=C(Nc1ccc2oc(-c3ccc(-c4ccccc4)cc3)nc2c1)c1ccco1,2.5*,-3.0,2.7,-0.9
COc1cccc(N2C(=O)NC(=O)/C(=C/C=C/c3ccco3)C2=O)c1,0.0,3.3,18.2,4.2
CC(=O)Nc1ccc(-c2csc(NCc3ccccc3)n2)cc1,0.2,-33.4,7.8,2.4
Cc1ccc(C(=O)N/C(=C\c2ccc3c(c2)OCO3)C(=O)NC(C(=O)O)C(C)C)cc1 (configuration not stated),0.1,-5.7,-1.7,-0.6
O=C1C=C(NCc2ccccc2)c2ccccc2C1=O,-0.4,50.7*,11.9,-0.5
Cc1ccc2c(c1)C(O)(CC(=O)c1ccc(Cl)s1)C(=O)N2 (configuration not stated),0.7,-7.4,8.2,-0.9
O=C(O)CCCCCN1C(=O)/C(=C\c2ccccn2)SC1=S,1.9*,30.1,5.3,0.3
O=C(/C=C/c1ccccc1)N1CCc2ccccc21,0.3,65.9*,5.5,-5.6
CC1(C)CC(C)(c2ccc(O)cc2O)N(c2ccccc2)C(=S)N1 (configuration not stated),-0.1,-6.1,-4.6,0.1
CCCNc1nc(N2CCCC2CO)nc2c1ncn2-c1ccsc1 (configuration not stated),0.1,36.7*,8.4,-0.3
COc1ccccc1CNC(=O)c1c(O)c2ccccc2[nH]c1=O,-0.1,0.8,2.7,0.1
Cc1ccc(/C=C2/SC(=O)NC2=S)o1,0.0,-4.9,75.9*,0.6
CC(C)(C)C(=O)Nc1cccc(C(=O)Nc2ccc(I)cc2)c1,0.2,-68.4,-4.6,1.5
COc1ccc(CNS(=O)(=O)c2ccc(OC)c3ccccc23)cc1,0.0,34.3*,-5.4,3.5
SMILES,FBW7 act,TEAD-YAP block,MITF primary,GPR151 activ
CCSCCOC(=O)C1=C(C)NC2=C(C(=O)C(C(=O)OC)C(C)C2)C1c1c(F)cccc1Cl (configuration not stated),1.9*,-14.7,-0.2,1.3
COc1ccc(C2C(C(=O)NC3CCCCCC3)c3ccccc3C(=O)N2c2ccc(OC)cc2)cc1 (configuration not stated),-0.1,-5.7,-2.3,1.0
Cc1cc(N2C(=O)c3ccc(C(=O)N4CCCCC4C)cc3C2=O)no1 (configuration not stated),0.2,6.1,11.2,2.0
Cc1c(N=Nc2ccc([N+](=O)[O-])cc2S(=O)(=O)O)co[n+]1[O-],-0.2,1.6,5.3,1.3
CCCCN(CCCNC(=O)c1c(C)cc(=O)oc1C)c1ccccc1,0.1,-23.4,15.1,1.8
COc1ccc(OC)c(NC(=O)CNC(=O)c2nn(-c3ccc(OC)c(Cl)c3)c(=O)c3ccccc23)c1,-0.1,35.6*,2.2,0.6
CCOC(=O)CSc1nc2c(sc(=S)n2Cc2ccccc2)c(=O)n1-c1cccc(Cl)c1,-0.1,9.6,2.5,-0.1
CCOC(=O)N1CCC(n2c(SCC(=O)Nc3ccc(C)cc3)nc3ccccc3c2=O)CC1,0.0,55.4*,3.9,-0.5
CCOCCOC(=O)C1=C(C)NC2=C(C(=O)CC(C)(C)C2)C1c1ccccc1C(F)(F)F (configuration not stated),0.2,6.8,-12.1,0.0
C=CCN=C(CC)C1=C(O)CC(C)(C)CC1=O,0.0,-3.2,1.0,-0.6
CC1Cc2ccccc2N1C(=O)CSc1nnc(Cc2cccs2)n1C (configuration not stated),-0.1,47.0*,-4.1,0.2
Cc1ccc(NC(=O)CCCCCN2C(=O)c3ccccc3C2=O)cc1,0.9,11.2,5.5,0.6
O=C(Nc1ccc(-c2ncnc3[nH]ccc23)cc1)C1COc2ccccc2O1 (configuration not stated),1.3,51.7*,23.4,-1.0
CN(Cc1cccc(F)c1)S(=O)(=O)c1ccccc1[N+](=O)[O-],0.2,3.2,21.6,-0.8
Cc1cc(C)cc(CC(CC(=O)O)C(=O)O)c1 (configuration not stated),0.1,5.8,-17.4,0.2
Cc1ccccc1NC(=O)CSc1nc2cc3c(cc2cc1C#N)OCCO3,0.0,57.6*,7.5,0.2
COc1ccc(C(Nc2ccccn2)c2ccc3cccnc3c2O)cc1OC (configuration not stated),-1.2,70.2*,36.8,0.6
CC1=C(C(=O)Nc2ccc(Br)cn2)C(c2ccsc2)C2=C(CC(C)(C)CC2=O)N1 (configuration not stated),0.2,52.0*,-0.5,1.2
COc1ccc(S(=O)(=O)N2CCN(Cc3ccc([N+](=O)[O-])cc3)CC2)cc1,-0.1,-0.1,2.9,0.6
Cc1cc(C)c(C2C(C#N)=C(N)Oc3n[nH]c(C)c32)cc1COc1ccc(F)cc1 (configuration not stated),0.0,0.3,6.1,0.3
Cn1c2c(c(=O)[nH]c1=O)C(c1ccccc1Cl)C1=C(CCCC1=O)N2 (configuration not stated),0.0,-2.7,-2.4,0.7
COCCNc1ccnc2c(-c3ccc4c(c3)OCO4)cnn12,0.2,50.7*,9.9,-2.4
CC(=O)N(C1=C(N(C)C)C(=O)c2ccccc2C1=O)c1cccc(F)c1,-0.6,95.0*,13.2,-6.9
O=C(O)/C=C/C(=O)Nc1ccc(Oc2ccc(Oc3ccc(NC(=O)/C=C/C(=O)O)cc3)cc2)cc1,0.0,38.8*,-2.8,1.4
O=C(Nc1nc2ccc(NC(=O)C34CC5CC(CC(C5)C3)C4)cc2s1)C1CCCCC1,0.3,52.7*,20.9,-1.6
SMILES,FBW7 act,TEAD-YAP block,MITF primary,GPR151 activ
Nc1nc(Nc2ccc(N3CCOCC3)cc2)cc(Nc2cnccn2)n1,-0.1,61.0*,-22.7,-1.3
COc1cc(C2CC(=O)Nc3cc4c(cc32)OCO4)cc(OC)c1OC (configuration not stated),-0.1,48.6*,-6.8,-0.2
O=CN1CCN(Cc2coc3c(Cl)cc(Cl)cc3c2=O)CC1,0.2,4.6,33.3,-0.1
O=C(/C=C/c1ccc2c(c1)OCO2)Nc1ccccc1C(=O)O,0.0,46.7*,20.3,-6.7
COc1ccc(CNC(=O)c2cnn3c(C)c(Cc4ccc(C)cc4)c(C)nc23)cc1,-0.1,-0.6,-4.2,4.4
N#Cc1cc2cc3c(cc2nc1SCC(=O)NCC1CCCO1)OCCO3 (configuration not stated),0.1,55.1*,4.7,0.7
COC(=O)C1=CN(C2CCCC2)C=C(C(=O)OC)C1c1cccs1,0.4,5.7,-11.5,0.1
CCOC(=O)c1cn2nc(N3CCCCC3)ccc2n1,-0.1,42.9*,-0.5,-6.2

# Screening results as filed in PubChem BioAssay.
